KDM5B inh = inhibitors of human KDM5B histone demethylase | Q9UGL1 | KDM5B demethylase, FDH-coupled NADH fluorescence (FDH is formaldehyde dehydrogenase) | Potency, µM (titrated, usually from 57.7 µM), most hits filed as inhibitors | 220,000 tested, 2.6% active | AID 1347165; active = well fitted inhibition curve with a large enough effect; also: 0% is about no effect; nearly all actives have a fitted effect of over 70% in size
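KDM5BΔAP (200 nM final) in 50 mM HEPES pH 7.5, 0.01% Tween-20 was preincubated 10 min at RT with compound over a concentration range. Substrate mix (H3K4me3 12.5 µM, α-KG 25 µM, Fe²⁺, ascorbate, NAD⁺, FDH) was added, and NADH fluorescence change over 30 min gave dose-response curves.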
* marks the source's active call; other numbers are inactive results; i = inactive; [ ] = remark or other dose. Many of the other results were omitted from the sample, so hits are more common in it than they were. Potency is read from the fitted curve at half-maximal effect.

SMILES | KDM5B inh
CC(CNC(=O)c1cc2ccccc2o1)N1CCCC1 (stereo not drawn) | i
Cn1c(=O)c2nc(SCCC(=O)Nc3ccccc3)n(C)c2n(C)c1=O | i
Cn1c(=O)c2c(ncn2CCCNC2=NCCC2)n(C)c1=O | i
O=C1/C(=C/c2cccc3ccccc23)Cc2ccccc21 | i
CCN(Cc1noc(CC(C)C)n1)C(=O)c1ccc(C2CCCNC2)cc1 (stereo not drawn) | i
Cc1cc(C(=O)NCC(F)(F)F)c2c(C3CCCN3)noc2n1 (stereo not drawn) | 50µM*
CC(C)CC(NC(=O)/C(=C/c1ccc(Cl)cc1)NC(=O)c1ccccc1)C(=O)O (stereo not drawn) | i
CC(=O)Nc1cccc(-c2csc(Nc3ccccc3C)n2)c1 | i
Cc1nn(-c2ncnc3nc[nH]c23)c2c1C(c1ccc(F)c(F)c1)CC(=O)N2 (stereo not drawn) | i
O=C(c1ccc2c(c1)OCO2)N1C[C@@H](CO)[C@H](c2ccccn2)C1 | i
Cc1nc(N2CCCC2)ncc1C(=O)N1CCN(c2ccc(Cl)cc2)CC1 | i
Cc1ccc2c(=O)cc(C(=O)Nc3cccc(C(F)(F)F)c3)oc2c1 | i
O=S(=O)(N[C@H]1CO[C@H]2[C@@H]1OC[C@@H]2Nc1nccc(-c2ccc3c(c2)OCO3)n1)c1ccc2ccccc2c1 | 28µM*
COc1ccc(-c2nccn3cc(C(=O)NCCc4ccccn4)nc23)cc1 | 25µM*
O=C(O)c1ccc(CN2C[C@@H]3OCC(=O)N(Cc4cccnc4)[C@@H]3C2)cc1 | i
CC(C)NC(=O)C1CCCN(c2nc3ncccc3o2)C1 (stereo not drawn) | 20µM*
CN1C[C@H](C(=O)N2CCN(c3ccccn3)CC2)C[C@H]1c1cccc(C(F)(F)F)c1 | 40µM*
COCCNC(=O)c1ccc2c(c1)N(C)C(CC(=O)N1CCCC1)CO2 (stereo not drawn) | 32µM*
CCc1noc(-c2ccn3c(CNC(=O)c4cccc(F)c4)nnc3c2)n1 | i
Cc1nc2cc(NC(=O)c3ccc(Cl)c(Cl)c3)ccc2o1 | i
O=C(Cc1csc2nc(-c3ccccc3)cn12)NCc1ccc(F)cc1 | i
C=CCNC(=O)c1cnn2ncccc12 | 32µM*
CCNC(=O)NC(=O)C(C)N(C)Cc1ccc(C(F)(F)F)cc1 (stereo not drawn) | i
Cc1nc2cc(NC(=O)COc3ccc(Br)cc3)ccc2o1 | i
COc1ccc(C(=O)N(Cc2nc3nc(C)cc(=O)n3[nH]2)c2ccc(C)cc2)cc1 | i
SMILES | KDM5B inh
Cc1ccc(-c2nc(CC(=O)NC3CCN(Cc4ccccc4)CC3)cs2)cc1 | i
Cc1cc(C(=O)N2CCCC(c3nc(C4CCOCC4)no3)C2)n(C)n1 (stereo not drawn) | i
COC(=O)Cn1c(=O)c2c(nc(-n3nc(C)c(C)c3C)n2C)n(C)c1=O | i
CCCc1noc(-c2cccn3c(CNC(=O)Cc4ccc(Cl)cc4)nnc23)n1 | 25µM*
CCc1ccc(Nc2nc(-c3ccccc3F)no2)cc1 | i
Cc1ccc(-c2noc([C@@H]3Cc4nc[nH]c4CN3Cc3ccc(N(C)C)cc3)n2)cc1 | i
CCCCNC(=O)CCn1nc(-c2ccc(Cl)cc2)c2ccccc2c1=O | i[11.5 µM]
CCOC(=O)C1CCC(CNCc2c(Cl)cccc2Cl)CC1 (stereo not drawn) | i
Cc1ccc2[nH]c(=O)c(CCC(=O)NC3CCN(Cc4ccccc4)CC3)cc2c1 | 25µM*
Cc1c(C)c2cc(Cl)c(OCC(=O)NCc3ccccn3)cc2oc1=O | i
CC(C)c1noc(-c2cccn3c(CNC(=O)c4cc(F)ccc4F)nnc23)n1 | 25µM*
CCn1c(SCc2cc3c(cc2Br)OCO3)nc2cc(S(N)(=O)=O)ccc21 | i
Cc1ccc(-c2noc(-c3ccc(Br)o3)n2)s1 | i
COC(=O)COc1cc(C)cc2oc(=O)cc(-c3ccccc3)c12 | i
CNc1ncc(C(=O)N2CCCC(CCc3ccc(F)cc3)C2)cn1 (stereo not drawn) | 20µM*
COc1ccc(N2CCN(c3nc(C(=O)NCc4ccc(C)c(C)c4)cs3)CC2)cc1 | i
O=C1NC2(CCN(Cc3cncs3)CC2)Oc2ccccc21 | i
CCCCCN1CCN(c2nc3c(c(=O)[nH]c(=O)n3C)n2Cc2ccc(Cl)c(Cl)c2)CC1 | i
Cc1ccc(C(=O)NCCn2ccn3nc(-c4ccc(F)cc4)cc3c2=O)cc1F | i
CC(=O)Nc1cccc(-c2nc(-c3c(C)noc3C)cc3c2cc(C)n3CCN(C)C)c1 | i
CCc1cccc(NC(=O)N2CCC(OC3CCN(Cc4ccccc4)CC3)CC2)c1 | i
Cc1noc(CSc2ccc(C(=O)N3CCc4ccccc43)cc2)n1 | i
CN1CCN(c2ccc(-c3cccc(N)c3)nn2)CC1 | i
Cn1c(CC(=O)Nc2ccc(Cl)cc2)nnc1SCC(=O)NC12CC3CC(CC(C3)C1)C2 | i
CC(C)C(=O)Nc1ccc2c(c1)nc1n2CCOC1 | i
CN1CCOC(CNC(=O)Cc2ccc(F)c(Br)c2)C1 (stereo not drawn) | i
O=C(O)C1Cn2cccc2C(=O)N1Cc1cccnc1 (stereo not drawn) | i
Cc1noc(-c2ccccc2Cl)c1C(=O)NCCCc1ccccc1 | i
COc1cccc(-c2cccc(C(=O)O)c2)c1 | i
